Measurements as given in PubChem BioAssay AID624267 (The Scripps Research Institute Molecular Screening Center, 2012).
Out of some 360,000 compounds screened, about 1,400 (0.39%) were called active. Rule as the data show it: active = inhibition above about 21%; inactive = the rest. Only a selection was taken, and actives are over-represented in it overall.

Molecular target: Receptor-interacting serine/threonine-protein kinase 2 (Homo sapiens) (UniProt O43353)
Test: NOD2-RIPK2 binding disruptors in cells, primary screen, fluorescence, CHO cells, BLA complementation (AID 624267);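 also: 0% = vehicle only and 100% = reference blocker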
Settings: CHO BLA complementation NOD2-RIPK2, CCF4 ratio; at 4.98 µM; active compounds read high

Receptor-interacting serine/threonine-protein kinase 2 (Homo sapiens), sequence (O43353 whole entry, looked up): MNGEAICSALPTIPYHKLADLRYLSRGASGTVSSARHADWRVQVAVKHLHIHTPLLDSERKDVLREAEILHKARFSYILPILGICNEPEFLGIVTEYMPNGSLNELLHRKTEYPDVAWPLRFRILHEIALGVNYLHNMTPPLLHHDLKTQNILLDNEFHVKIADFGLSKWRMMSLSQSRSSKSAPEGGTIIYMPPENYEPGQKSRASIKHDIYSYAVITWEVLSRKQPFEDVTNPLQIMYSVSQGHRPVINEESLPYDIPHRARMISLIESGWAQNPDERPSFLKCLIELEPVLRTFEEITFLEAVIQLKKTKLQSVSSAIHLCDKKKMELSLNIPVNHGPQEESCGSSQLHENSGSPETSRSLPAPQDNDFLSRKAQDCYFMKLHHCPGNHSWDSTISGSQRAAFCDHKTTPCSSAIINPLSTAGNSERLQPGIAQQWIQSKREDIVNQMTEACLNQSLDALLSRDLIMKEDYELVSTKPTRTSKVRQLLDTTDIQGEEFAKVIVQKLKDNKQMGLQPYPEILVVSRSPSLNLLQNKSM

| SMILES | inhibition |
| --- | --- |
| CCc1nc2ccc(C(=O)NCc3ccc(OC)cc3)cn2c1N(CC)Cc1cccc(Br)c1 | 6.44% (inactive) |
| COC(=O)c1ccc(C2NC(=O)NC(C)=C2C(=O)N(C)C)cc1 (configuration not stated) | -10% (inactive) |
| O=[N+]([O-])c1ccc(Oc2ccc(F)cc2Br)c2ccncc12 | -1.06% (inactive) |
| COC(=O)C1=C(C(=O)c2ccc(C)cc2)C(c2ccccc2)n2nnnc2N1 (configuration not stated) | 2.81% (inactive) |
| CC(C)Oc1ccc(C2NC(=O)NC2=O)cc1 (configuration not stated) | -8.11% (inactive) |
| O=C(CN1CCOCC1)Nc1c2c(nc3c1CCC3)CCC2 | -11.5% (inactive) |
| O=C(NN1C(=O)C2C3C=CC(O3)C2C1=O)c1ccccc1 (configuration not stated) | -0.12% (inactive) |
| O=C1C(Cl)=C(Oc2ccccc2)C(=O)c2ccccc21 | 71.7% (active) |
| CC(=O)N1CCN(S(=O)(=O)c2cccc(C(=O)NC3CCC(C)CC3)c2)CC1 (configuration not stated) | -9.28% (inactive) |
| CS(=O)(=O)N(CC(=O)N1CCCC1)Cc1ccccc1 | 3.45% (inactive) |
| COCCCn1c(Cc2csc(Nc3cccc(Cl)c3)n2)nnc1SCC(=O)OC1CCCCC1 | -7.45% (inactive) |
| O=C(O)COc1ccc(/C=N/O)cc1Br | 11.6% (inactive) |
| O=C(CNC(=O)Cc1ccccc1)NCC(=O)OCC(=O)c1ccccc1Cl | -8.44% (inactive) |
| CC(=O)Nc1ccc(NC(=O)C(C)OC(=O)c2ccccc2C(=O)c2ccc(Cl)c([N+](=O)[O-])c2)cc1 (configuration not stated) | 3.48% (inactive) |
| COc1cc(C)c(C(C)C)cc1S(=O)(=O)n1ccnc1 | -1.8% (inactive) |
| O=C(OCc1nnc(-c2ccccc2)o1)c1ccc2c(c1)C(=O)N(CCc1ccccc1)C2=O | 9.8% (inactive) |

| SMILES | inhibition |
| --- | --- |
| CSc1ccccc1NC(=O)c1cnc2sc(C)cn2c1=O | -0.62% (inactive) |
| COCCCNC(=O)Cn1c(=O)n(Cc2ccccc2Cl)c(=O)c2cc(OC)c(OC)cc21 | -13.8% (inactive) |
| COCCCNC(=O)CN1CCN(Cc2ccccc2Cl)C1=O | 5.43% (inactive) |
| Oc1ccc2ccc3cccc[n+]3c2c1 | 23.5% (active) |
| Cc1cccc(CS(=O)(=O)c2ncc(Cl)c(C(=O)Nc3ccc(F)cc3)n2)c1 | 95.7% (active) |
| Cc1ccc(NC(=O)Cn2sc3ccccc3c2=O)cc1 | 22.1% (active) |
| O=C(NN=Cc1ccc(N2CCOCC2)cc1)c1cc2ccccc2cc1O | 30.5% (active) |
| COc1ccc(C[C@H]2CN3C(=NC[C@H]3C)N2CCNC(=O)CCC2CCCCC2)cc1 | -3.4% (inactive) |
| O=C(COc1nsnc1N1CCOCC1)Nc1ccccc1Cl | -6.94% (inactive) |
| C/C(CC(C)C)=N\Oc1nc(C)cc(C)n1 | -7.31% (inactive) |
| CC(OC(=O)c1cc2ccccc2o1)C(=O)Nc1ccc(N2CCOCC2)cc1 (configuration not stated) | -6.36% (inactive) |
| CCOc1ccc(CN2CCC(n3nccc3NC(=O)C3CC3)CC2)cc1CO | -4.91% (inactive) |
| COc1ccc(C(C(=O)NCc2ccccc2)n2c(=O)c(-c3ccccc3)nc3ccccc32)cc1 (configuration not stated) | -6.05% (inactive) |
| COc1ccc(CN2CCCCC2C)cc1OC (configuration not stated) | -10.3% (inactive) |
| COC(=O)N1CN(C(=O)OC)CN(C(=O)OC)C1 | -12.2% (inactive) |
| COc1ccc(-c2nc3n(c2Br)CCC3)cc1 | -7.99% (inactive) |
